This is a sample that favours compounds with a hit; in the whole collection about 3.9% have one here.
FBA Mtb inh – inhibits M. tuberculosis FBA enzyme | inhibition, % at 1 µM | purified M. tuberculosis FBA, fluorescence read-out | 360,000 compounds, 2.3% hits;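 note: 0% = vehicle and 100% = reference inhibitor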
Target sequence (P9WQA3 whole entry, looked up): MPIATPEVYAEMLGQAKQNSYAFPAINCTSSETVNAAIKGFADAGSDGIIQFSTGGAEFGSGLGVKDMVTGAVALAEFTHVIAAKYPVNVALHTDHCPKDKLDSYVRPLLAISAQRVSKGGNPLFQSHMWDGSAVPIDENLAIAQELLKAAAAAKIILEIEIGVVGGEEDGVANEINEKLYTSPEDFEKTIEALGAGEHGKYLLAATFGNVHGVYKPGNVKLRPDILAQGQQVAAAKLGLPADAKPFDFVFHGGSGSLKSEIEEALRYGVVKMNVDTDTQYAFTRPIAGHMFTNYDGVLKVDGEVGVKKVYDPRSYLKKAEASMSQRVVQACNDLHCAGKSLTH
GDH-TPI counter-1 – inhibits GDH-TPI coupling enzymes, artifact for Mtb FBA screen; GDH-TPI coupled enzyme counterscreen, NADH absorbance; inhibition, % at 4.8 µM; 360,000 compounds, 1.2% hits; in the data active = inhibition above about 30%;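 note: 0% = DMSO wells and 100% = wells lacking the enzyme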
Vc quorum ag – quorum light induction in luxS cqsA deficient V. cholerae | 350,000 compounds, 0.16% hits | V. cholerae BH1578 lux reporter, luminescence, 6 h | activation, % at 18.7 µM | AID 588436; in the data active = activation mostly above about 9.7%, no sharp cut-off
SARS 3CLpro inh – SARS-CoV 3CLpro protease inhibition. recombinant SARS-CoV 3CLpro, quenched FRET peptide cleavage. 290,000 compounds, 0.14% hits. inhibition, % at 6 µM. P0C6X7; in the data active = inhibition above about 12%
PrPC TRFRET – reduces human prion protein on the cell surface; P04156; cell surface PrPC, TR-FRET read-out; AID 720596; inhibition, % at 13.8 µM; 370,000 compounds, 0.43% hits; in the data active = inhibition above about 24%; note: 0% = median of the test wells and 100% = reference compound wells
Mtb FBA inh conf – Mtb FBA inhibition, confirmed; shares compounds with FBA Mtb inh; purified M. tuberculosis FBA, fluorescence read-out; inhibition, % at 1 µM; 5,600 compounds, 78% hits;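 note: 0% = vehicle wells and 100% = reference inhibitor wells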
GDH-TPI counter-2 – counter-screen for M. tuberculosis FBA inhibitors: GDH-TPI coupled enzyme inhibition; shares compounds with FBA Mtb inh; GDH-TPI coupled enzyme counterscreen, fluorescence; inhibition, % at 1 µM; 5,600 compounds, 81% hits; in the data active = inhibition above about 10%
Starred values were filed as active, the others as inactive; i = inactive; / = no result shown; + = active, no number. Cut-off read from the data, not from the text of the source, unless noted: active = inhibition above about 27%; inactive = the rest.

SMILES | FBA Mtb inh | GDH-TPI counter-1 | Vc quorum ag | SARS 3CLpro inh | PrPC TRFRET | Mtb FBA inh conf | GDH-TPI counter-2
COc1ccc(C(=O)Nc2nc3ccc(S(C)(=O)=O)cc3s2)cc1 | 6.7 | 26.5 | / | 2.9 | 2.7 | / | /
CC(C)OC(=O)N(C)C[C@@H]1OCc2ccccc2-c2c(n(C)c3ccccc23)C(=O)N([C@@H](C)CO)C[C@H]1C | 3.6 | 2.1 | -0.7 | / | 17.5 | / | /
C=CCc1cccc(CNc2cnc3ccccc3c2)c1O | 26.0 | 0.7 | -1.7 | -2.9 | 19.1 | / | /
CCCn1nc(C(=O)OCC(=O)Nc2ccc(C)cc2)c2ccccc2c1=O | -1.0 | 2.5 | i | / | 6.0 | / | /
CCN(CC)c1ccc2cc(-c3nnc(-c4ccccc4)o3)c(=O)oc2c1 | 33.6* | -3.9 | 4.5 | -6.8 | -8.0 | 145.8* | 104.7*
O=C(NCC1CCCO1)c1ccc2c(c1)N(Cc1ccccc1)C(=O)CS2 (stereo unspecified) | -3.0 | 2.2 | 0.7 | 0.6 | 9.1 | / | /
COc1cccc(-c2csc(NNC(=O)c3cccs3)n2)c1 | 63.7* | 3.7 | 0.7 | -3.1 | 6.9 | 27.6* | 14.2*
CCOC(=O)N1CCN(C(=O)c2cc(C)c3c(C)nn(-c4ccccc4)c3n2)CC1 | 65.9* | 1.5 | 3.2 | 1.6 | 5.6 | 0.5 | -1.9
N=c1n(CCCOc2ccccc2Cl)c2ccccc2n1CC(N)=O | 0.9 | 5.3 | -3.6 | 4.1 | -5.8 | / | /
CCOC(=O)c1nncc(-c2ccccc2)n1 | -0.6 | 4.3 | -0.8 | / | -1.9 | / | /
C=CCNC(=S)NNC(=O)c1cccn(Cc2ccc(Cl)cc2Cl)c1=O | 3.9 | 18.4 | 1.2 | 1.4 | -7.8 | / | /
Oc1ccc2ccccc2c1C=Nc1ccccc1-c1nc2ccccc2[nH]1 | 67.1* | 9.5 | i | 3.0 | -5.7 | 61.6* | 38.2*
CSc1ccc(C2Nc3cccc4cccc(c34)N2)cc1 | -1.1 | 5.5 | 0.8 | 1.6 | -0.4 | / | /
Cc1ccc2nc3c(c(N)c2c1)CCN3C | 24.8 | -8.8 | -0.3 | -6.1 | -12.5 | / | /
CC(C)(C)C(=O)NC(=S)NNC(=O)c1sc2ccccc2c1Cl | 3.4 | 14.4 | -0.2 | -1.1 | / | / | /
COc1ccc(OC)c(/C=N/Nc2nc(C)cc(=O)[nH]2)c1 | 49.1* | 22.4 | i | 3.2 | 0.2 | 194.2* | 173.4*
O=C(CCCCCN1C(=O)c2ccccc2C1=O)Oc1ccc2c3c(c(=O)oc2c1)CCC3 | 61.9* | 1.9 | -0.2 | -0.3 | -4.5 | -3.0 | -2.9
COc1cc(-c2ccc3cc(OC)c(OC)c(OC)c3c2)cc(OC)c1OC | 45.0* | 0.9 | -0.7 | / | 4.5 | 7.8 | 6.2
CC1(C)C(=O)Nc2ccccc2N1C(=O)COc1ccc(C#N)cc1 | 3.2 | -1.3 | 0.5 | / | -0.4 | / | /
CNc1nc(-c2ccccc2)c2sccc2n1 | 78.0* | 17.3 | -0.2 | / | -5.4 | 8.0 | -3.8
Cc1c(O)ccc2c(CN(C)Cc3ccccc3)cc(=O)oc12 | 47.1* | 16.0 | i | 0.7 | -6.0 | 56.2* | 51.4*
CCC(=O)N1N=C(c2ccccc2)CC1c1ccccc1 (stereo unspecified) | -0.8 | -0.4 | -0.8 | 4.7 | 2.0 | / | /
Cc1nn(-c2cccc(Cl)c2)c2nc(-c3ccco3)cc(C(=O)O)c12 | 19.8 | 16.4 | -0.3 | 5.8 | -3.1 | / | /
Cc1nn(Cc2ccccc2)c(C)c1NC(=O)CSc1nnc(-c2cc(Cl)ccc2O)n1C | 1.8 | -1.6 | -0.6 | -1.0 | 9.3 | / | /
Cc1c(OCC(=O)N2CCC[C@@H]2C(=O)O)ccc2c3c(c(=O)oc12)CCC3 | 36.4* | 8.3 | -0.2 | -0.5 | -1.9 | 93.2* | 88.1*
Cn1ccsc1=NC(=O)c1ccc(S(C)(=O)=O)c([N+](=O)[O-])c1 | -3.9 | 13.5 | i | 2.5 | -3.8 | / | /
COCCCNC(=O)C[C@H]1C[C@H](C(=O)N2CCOCC2)[C@@]2(C)c3[nH]c4cc(-c5ccco5)ccc4c3CCN2C1=O | 33.2* | 0.5 | -0.4 | / | -7.5 | 15.1 | 11.4*
Cc1ccc(S(=O)(=O)N2CCC(C(=O)NNC(=O)c3ccccc3O)CC2)cc1C | 29.7* | -3.6 | i | / | 7.2 | + | +
O=C(c1ccc2c(c1)OCCO2)C1CCN(C(=O)Nc2ccccc2F)CC1 | 28.8* | 1.5 | i | -5.6 | -3.3 | 71.4* | 62.3*
CC(C)(C)C(=O)Nc1ccc2oc(-c3cc(F)c(F)cc3Cl)nc2c1 | 52.6* | 19.4 | 5.3 | 2.4 | -4.8 | 70.2* | 47.4*

Compound activity: PubChem, several laboratories
